Holding throughout (design): scale not given: direction of the effect not stated beside the values
The target of test [1] is Protein translocase subunit SecA (Escherichia coli (strain K12)) (UniProt P10408). The test is described as follows: Assay to Identify E. coli SecA ATPase Inhibitors. It is filed as functional. The following applies: 30 µM.
Test [2] deals with T1, Ubiquitin-activating enzyme e1, putative (Leishmania donovani (strain BPK282A1)) (UniProt E9BSI1).
T1 sequence (whole entry): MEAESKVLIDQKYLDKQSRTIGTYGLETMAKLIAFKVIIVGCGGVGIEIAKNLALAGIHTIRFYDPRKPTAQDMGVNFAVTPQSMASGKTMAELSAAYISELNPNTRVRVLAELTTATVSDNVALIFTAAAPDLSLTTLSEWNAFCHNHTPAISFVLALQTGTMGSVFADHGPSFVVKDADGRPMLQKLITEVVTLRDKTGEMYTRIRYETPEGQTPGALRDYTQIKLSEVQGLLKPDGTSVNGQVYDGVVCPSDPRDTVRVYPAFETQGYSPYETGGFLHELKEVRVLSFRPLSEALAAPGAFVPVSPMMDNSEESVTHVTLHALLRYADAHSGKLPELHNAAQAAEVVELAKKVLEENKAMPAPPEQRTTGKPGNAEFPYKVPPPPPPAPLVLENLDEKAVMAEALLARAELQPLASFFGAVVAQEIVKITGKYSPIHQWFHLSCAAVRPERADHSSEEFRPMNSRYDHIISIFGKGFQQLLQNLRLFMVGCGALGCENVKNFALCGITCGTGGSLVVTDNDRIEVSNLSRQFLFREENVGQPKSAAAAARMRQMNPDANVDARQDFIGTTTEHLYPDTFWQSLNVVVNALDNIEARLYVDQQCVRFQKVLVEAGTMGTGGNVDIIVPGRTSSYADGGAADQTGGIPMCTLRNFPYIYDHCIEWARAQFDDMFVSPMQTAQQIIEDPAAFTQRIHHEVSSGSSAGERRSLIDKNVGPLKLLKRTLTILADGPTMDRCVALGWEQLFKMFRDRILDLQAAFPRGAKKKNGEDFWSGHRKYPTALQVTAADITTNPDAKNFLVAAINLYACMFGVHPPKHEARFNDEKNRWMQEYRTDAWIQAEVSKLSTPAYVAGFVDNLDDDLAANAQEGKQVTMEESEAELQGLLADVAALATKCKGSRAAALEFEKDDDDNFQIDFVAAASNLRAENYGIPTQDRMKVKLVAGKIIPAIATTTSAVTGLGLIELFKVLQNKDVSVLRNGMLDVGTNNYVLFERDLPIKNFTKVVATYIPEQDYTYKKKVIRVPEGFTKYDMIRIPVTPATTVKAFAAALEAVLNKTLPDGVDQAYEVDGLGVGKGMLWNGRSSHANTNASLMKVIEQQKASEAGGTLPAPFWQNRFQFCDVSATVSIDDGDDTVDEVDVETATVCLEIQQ
The test is described as follows: Leishmania donovani Ubiquitin Activating Enzyme (LdE1). It is filed as functional. The following applies: 30 µM.

Test [3] addresses Sialic acid-binding Ig-like lectin 9 (Homo sapiens) (UniProt Q9Y336). The test is described as follows: Hs-Siglec9 ALPHAscreen SOP 20170721. As to conditions: 10 µM. Background: Alpha assays give light when donor and acceptor beads are brought close together.
For the next test, the system named is Trypanosoma cruzi. The test is described as follows: Trypanosoma cruzi phosphomannomutase and mannose-1-phosphate guanylyltransferase assay. In kind it is functional. As to conditions: 10 µM.
Test [4] has as its target T2, Arginase-2, mitochondrial (Homo sapiens) (UniProt P78540).
T2 sequence (whole entry): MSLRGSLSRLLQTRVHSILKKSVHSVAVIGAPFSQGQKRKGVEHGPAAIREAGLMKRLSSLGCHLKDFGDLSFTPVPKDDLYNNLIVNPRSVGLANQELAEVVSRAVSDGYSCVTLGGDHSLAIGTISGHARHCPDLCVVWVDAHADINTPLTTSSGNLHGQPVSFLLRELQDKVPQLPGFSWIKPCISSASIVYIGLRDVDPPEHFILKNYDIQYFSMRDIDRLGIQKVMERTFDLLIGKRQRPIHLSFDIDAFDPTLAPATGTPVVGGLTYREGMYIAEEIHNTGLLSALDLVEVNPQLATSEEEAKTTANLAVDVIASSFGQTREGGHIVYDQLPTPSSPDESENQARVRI
The test is described as follows: in vitro enzyme assay to detect the production of urea directly proportional to the activity of Arginase II. Note: in the data most compounds retested in dose-response had high values. It is filed as functional. The following applies: 33.3 µM.

Test [5] concerns the target T3, Proteasome subunit beta (Trypanosoma cruzi) (UniProt O96673).
T3 sequence (whole entry): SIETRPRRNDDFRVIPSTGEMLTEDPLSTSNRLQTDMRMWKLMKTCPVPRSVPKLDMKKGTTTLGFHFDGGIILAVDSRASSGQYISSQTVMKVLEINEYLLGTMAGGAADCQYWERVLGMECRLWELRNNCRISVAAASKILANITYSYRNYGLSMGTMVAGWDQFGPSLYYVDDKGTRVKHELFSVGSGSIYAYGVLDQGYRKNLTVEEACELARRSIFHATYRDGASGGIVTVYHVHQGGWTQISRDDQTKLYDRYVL
The test is described as follows: Trypanosoma cruzi proteasome chymotrypsin-like activity (TcProtChymo) assay. Note: in the data most compounds retested in dose-response had high values. In kind it is functional. The following applies: 9.37 µM.

The species entered for the next test is Homo sapiens. The test is described as follows: To identify inhibition of the IFN signalling (Jak-Stat) pathway via expression of an eGFP reporter gene under the control of an IFN-stimulated response element (ISRE) containing MxA promoter. It is filed as functional. The following applies: 30 µM. For orientation: Reporter assays use an easily measured gene product as a stand-in for the process of interest.

Test [6] concerns the target T4, Tyrosyl-tRNA synthetase, putative (Trypanosoma cruzi (strain CL Brener)) (UniProt Q4DSP6).
T4 sequence (whole entry): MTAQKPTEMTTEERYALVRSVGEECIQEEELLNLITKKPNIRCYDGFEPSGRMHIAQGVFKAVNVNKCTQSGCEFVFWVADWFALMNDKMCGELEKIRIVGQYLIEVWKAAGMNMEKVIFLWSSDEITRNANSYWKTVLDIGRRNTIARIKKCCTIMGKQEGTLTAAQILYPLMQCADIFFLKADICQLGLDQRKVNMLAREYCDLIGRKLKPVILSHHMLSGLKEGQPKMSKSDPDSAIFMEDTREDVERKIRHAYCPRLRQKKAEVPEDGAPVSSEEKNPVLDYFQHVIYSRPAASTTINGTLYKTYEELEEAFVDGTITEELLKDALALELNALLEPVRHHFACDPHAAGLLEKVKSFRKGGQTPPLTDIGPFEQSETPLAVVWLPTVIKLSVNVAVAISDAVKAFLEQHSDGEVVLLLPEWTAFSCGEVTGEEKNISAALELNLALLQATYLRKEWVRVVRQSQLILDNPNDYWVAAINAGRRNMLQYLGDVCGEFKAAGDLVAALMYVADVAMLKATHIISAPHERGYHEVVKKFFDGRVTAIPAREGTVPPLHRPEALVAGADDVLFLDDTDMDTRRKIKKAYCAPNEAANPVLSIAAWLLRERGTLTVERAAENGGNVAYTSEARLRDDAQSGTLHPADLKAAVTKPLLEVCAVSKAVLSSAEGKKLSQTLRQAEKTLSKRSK
The test is described as follows: Trypanosoma cruzi tyrosyl tRNA synthetase (TcYRS) _High Tyrosine SOP. Note: in the data most compounds retested in dose-response had high values. It is filed as functional. The following applies: 30 µM.

For test [7], the target named is T4, Tyrosyl-tRNA synthetase, putative (Trypanosoma cruzi (strain CL Brener)). The test is described as follows: Trypanosoma cruzi tyrosyl tRNA synthetase (TcYRS) SOP. It is filed as functional. The following applies: 30 µM.
Test [8] has as its target Chromo domain-containing protein 1 (Saccharomyces cerevisiae (strain ATCC 204508 / S288c) (Baker's yeast)) (UniProt P32657). The test is described as follows: ScCHD-1 Enzyme Inhibition Assay. Note: in the data most compounds retested in dose-response had high values. In kind it is functional. The following applies: 30 µM.

Structures are written as SMILES. For some assays here: Potency and affinity values are given separately.

We go through eleven compounds from ChEMBL document CHEMBL3988442, “University of Dundee, Small-Polar-MMV Screening Library” (2021).

Sequence of Sialic acid-binding Ig-like lectin 9 (Homo sapiens) (Q9Y336 whole entry): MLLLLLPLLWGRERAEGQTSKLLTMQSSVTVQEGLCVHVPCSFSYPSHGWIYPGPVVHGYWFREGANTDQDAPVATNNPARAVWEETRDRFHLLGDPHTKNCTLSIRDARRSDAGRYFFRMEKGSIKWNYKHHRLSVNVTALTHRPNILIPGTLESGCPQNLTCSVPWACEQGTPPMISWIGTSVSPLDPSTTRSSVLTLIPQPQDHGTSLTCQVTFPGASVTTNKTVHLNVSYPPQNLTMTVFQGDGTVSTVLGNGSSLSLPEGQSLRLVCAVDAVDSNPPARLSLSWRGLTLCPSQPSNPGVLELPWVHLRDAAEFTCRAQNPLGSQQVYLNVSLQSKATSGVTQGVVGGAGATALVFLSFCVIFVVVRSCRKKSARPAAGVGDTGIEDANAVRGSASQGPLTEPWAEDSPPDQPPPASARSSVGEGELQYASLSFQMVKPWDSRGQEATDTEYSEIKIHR
Sequence of Protein translocase subunit SecA (Escherichia coli (strain K12)) (P10408 whole entry): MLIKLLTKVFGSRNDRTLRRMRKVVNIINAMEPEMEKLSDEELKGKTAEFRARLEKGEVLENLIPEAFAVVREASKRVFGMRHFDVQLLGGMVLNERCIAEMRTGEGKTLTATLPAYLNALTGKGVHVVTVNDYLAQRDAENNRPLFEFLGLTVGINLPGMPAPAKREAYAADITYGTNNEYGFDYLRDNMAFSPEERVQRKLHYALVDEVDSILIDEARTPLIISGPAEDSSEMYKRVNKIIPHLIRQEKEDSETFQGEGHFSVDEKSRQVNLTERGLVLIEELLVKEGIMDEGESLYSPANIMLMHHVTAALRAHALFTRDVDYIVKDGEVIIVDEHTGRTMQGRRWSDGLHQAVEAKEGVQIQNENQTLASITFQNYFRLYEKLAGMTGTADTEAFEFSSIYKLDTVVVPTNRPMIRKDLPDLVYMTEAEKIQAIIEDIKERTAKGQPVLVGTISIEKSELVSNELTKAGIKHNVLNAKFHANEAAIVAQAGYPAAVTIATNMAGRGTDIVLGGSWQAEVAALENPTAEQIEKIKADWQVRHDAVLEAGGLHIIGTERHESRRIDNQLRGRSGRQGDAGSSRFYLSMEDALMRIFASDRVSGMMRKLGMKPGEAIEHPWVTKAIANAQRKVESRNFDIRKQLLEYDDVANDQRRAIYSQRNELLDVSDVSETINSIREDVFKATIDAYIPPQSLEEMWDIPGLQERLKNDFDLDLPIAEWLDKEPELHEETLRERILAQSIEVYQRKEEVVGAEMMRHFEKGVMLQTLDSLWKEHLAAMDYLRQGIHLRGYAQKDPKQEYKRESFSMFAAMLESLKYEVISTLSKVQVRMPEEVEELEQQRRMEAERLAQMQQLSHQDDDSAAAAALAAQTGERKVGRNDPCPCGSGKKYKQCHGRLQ
Sequence of Chromo domain-containing protein 1 (Saccharomyces cerevisiae (strain ATCC 204508 / S288c) (Baker's yeast)) (P32657 whole entry, the tested form may be a part): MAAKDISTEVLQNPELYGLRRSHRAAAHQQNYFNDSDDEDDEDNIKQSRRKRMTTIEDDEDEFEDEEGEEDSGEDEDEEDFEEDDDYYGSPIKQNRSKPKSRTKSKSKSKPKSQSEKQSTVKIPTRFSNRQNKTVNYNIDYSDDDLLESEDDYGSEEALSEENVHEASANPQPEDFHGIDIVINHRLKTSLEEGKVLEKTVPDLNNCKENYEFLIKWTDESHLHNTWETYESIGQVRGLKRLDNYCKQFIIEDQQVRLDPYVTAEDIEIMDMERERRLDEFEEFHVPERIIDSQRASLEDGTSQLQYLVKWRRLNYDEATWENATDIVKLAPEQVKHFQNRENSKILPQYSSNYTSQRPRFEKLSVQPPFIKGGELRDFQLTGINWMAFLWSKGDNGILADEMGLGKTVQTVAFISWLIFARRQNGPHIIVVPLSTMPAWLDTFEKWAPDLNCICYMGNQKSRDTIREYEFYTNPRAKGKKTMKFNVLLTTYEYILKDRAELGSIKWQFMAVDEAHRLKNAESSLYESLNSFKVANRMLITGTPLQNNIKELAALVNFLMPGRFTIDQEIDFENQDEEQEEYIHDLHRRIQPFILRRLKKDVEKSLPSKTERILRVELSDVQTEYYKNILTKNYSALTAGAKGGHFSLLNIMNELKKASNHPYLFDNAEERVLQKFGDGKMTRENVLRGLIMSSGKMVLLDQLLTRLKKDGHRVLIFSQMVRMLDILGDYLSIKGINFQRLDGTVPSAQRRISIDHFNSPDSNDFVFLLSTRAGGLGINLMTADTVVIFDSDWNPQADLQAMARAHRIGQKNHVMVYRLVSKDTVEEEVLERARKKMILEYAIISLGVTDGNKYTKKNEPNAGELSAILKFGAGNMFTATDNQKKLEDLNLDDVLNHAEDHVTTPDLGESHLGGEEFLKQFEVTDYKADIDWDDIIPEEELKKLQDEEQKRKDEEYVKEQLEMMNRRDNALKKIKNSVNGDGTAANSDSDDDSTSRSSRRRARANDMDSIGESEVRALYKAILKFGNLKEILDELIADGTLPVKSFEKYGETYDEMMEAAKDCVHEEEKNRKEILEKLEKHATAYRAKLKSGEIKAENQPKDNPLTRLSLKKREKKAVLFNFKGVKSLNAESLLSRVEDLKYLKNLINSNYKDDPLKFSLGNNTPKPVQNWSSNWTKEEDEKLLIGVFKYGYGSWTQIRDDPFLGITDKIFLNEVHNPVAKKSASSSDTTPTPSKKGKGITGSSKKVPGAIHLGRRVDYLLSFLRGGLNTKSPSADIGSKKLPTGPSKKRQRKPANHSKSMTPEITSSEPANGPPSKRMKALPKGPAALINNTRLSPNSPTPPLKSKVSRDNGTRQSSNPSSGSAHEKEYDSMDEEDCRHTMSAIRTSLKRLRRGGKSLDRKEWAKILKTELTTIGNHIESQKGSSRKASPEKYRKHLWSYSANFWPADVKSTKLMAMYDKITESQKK

Take `c1cnnc(N2CCCC2CNCc2nc(C3CC3)no2)c1` (stereo not given): the Percent Effect in [1] is -0.891%; in test [2], -7.69%; in test [3], 1.93%; in the test on Trypanosoma cruzi, 12.1%; in test [4], 1.64%; in [5] it was 1.11%. Moreover, the Percent Effect is -18.5% in the test listed under Homo sapiens, 6.22% in [6], 6.02% in test [7] and 8.01% in test [8].

On to `CCn1nc2c(cc1=O)CN(Cc1nc(-c3ccccn3)no1)CC2`, for which the Percent Effect in test [1] was -4.5%; in test [2] it was 12.8%; in test [3], -6.79%; with Trypanosoma cruzi it was -0.469%; in test [4], -2.87%; in test [5] it was 14.1%. For the same compound, the Percent Effect amounted to 28.1% in the test listed under Homo sapiens, 0.478% in test [6], 6.02% in test [7] and 0.402% in test [8].

As to `c1csc(-c2nc(CN3CCn4c(nnc4C4CC4)C3)co2)c1`, the Percent Effect was -2.65% in [1]; 5.33% in test [2]; 1.96% in [3]; -3.41% with Trypanosoma cruzi; 2.66% in [4]; 9.58% in test [5]. Also, the Percent Effect was 7.72% in the test listed under Homo sapiens, 6.84% in [6], 5.13% in test [7] and -5.6% in test [8].

Take `OC(COc1ccc(F)cc1)CN1CCC(Cn2cccn2)CC1` (stereo not given): the Percent Effect in test [1] was 0.447%; in test [2] it was 18.2%; in test [3], 8.44%; in the test with Trypanosoma cruzi, 0.933%; in [4], -5.12%; in test [5], 6.14%. The Percent Effect in the test filed under Homo sapiens was -5.99%; in [6], 10.8%; in test [7], 23.5%; in test [8], -4.98%.

Take `Cc1ccoc1-c1nnc(CN2CCCC(Cn3cncn3)C2)o1` (stereo not given): the Percent Effect in test [1] was -4.32%; in test [2], 0%; in [3], 3.64%; with Trypanosoma cruzi, 2.54%; in test [4] it was 7.38%; in [5] it was -8.45%. Besides, the Percent Effect in the test listed under Homo sapiens was 14.1%; in test [6], 3.35%; in test [7] it was 1.21%; in test [8], -1.2%.

`NC(=O)C1CCC(NC(=O)COc2ccc(Cl)c(Cl)c2)CC1` (stereo not given): the Percent Effect in test [1] is -4.03%; in test [2], 10.4%; in [3], 8.56%; in the test with Trypanosoma cruzi it was 6.16%; in test [4], -5.94%; in test [5], 9.12%. Further, the Percent Effect in the test filed under Homo sapiens was 8.8%; in test [6] it was 5.88%; in test [7], 23.5%; in [8], -8.52%.

In the case of `N#Cc1ccccc1C(=O)N1C[C@H](CO)C[C@H](CN2CCCC2)C1`, the Percent Effect is -4.41% in [1]; -54% in [2]; 7.55% in [3]; 6.69% in the test with Trypanosoma cruzi; 16.4% in [4]; 5.65% in [5]. The Percent Effect in the test listed under Homo sapiens was -3.94%; in [6], 2.66%; in test [7], 9.76%; in test [8], -1.92%.

With `O=C1CCC2(CCN(Cc3ccc(F)cc3)CC2)N1Cc1ccccc1`, the Percent Effect was -4.42% in test [1]; 3.9% in test [2]; -4.8% in [3]; -2.63% with Trypanosoma cruzi; -0.913% in test [4]; 9.7% in [5]. Also, the Percent Effect was 1.33% in the test filed under Homo sapiens, 5.8% in [6], 7.5% in test [7] and -4.62% in [8].

For the compound `CC(C)c1cc(NC(=O)CN2CCNC(=O)C2)on1`, the Percent Effect was -0.0493% in test [1]; 26% in [2]; -4.98% in test [3]; -0.933% with Trypanosoma cruzi; -1.43% in [4]; 11.2% in test [5]. The Percent Effect was 1.34% in the test listed under Homo sapiens, 7.84% in test [6], 21.2% in test [7] and -9.71% in test [8].

Regarding `O=c1cccnn1CC1CN(Cc2ccsc2)Cc2nccn2C1` (stereo not given), the Percent Effect was -8.45% in test [1]; -40.3% in test [2]; 11% in test [3]; -1.66% in the test with Trypanosoma cruzi; 3.64% in test [4]; 8.91% in test [5]. For the same compound, the Percent Effect in the test listed under Homo sapiens is -4.15%; in test [6] it was 14.2%; in test [7] it was 15.4%; in test [8], 4.94%.

On to `Cc1ccc(NC(=O)C2CSCN2C(=O)c2cnn(C)c2)c(C)c1` (stereo not given), for which the Percent Effect in test [1] is -6.12%; in test [2], 5.13%; in [3] it was 11%; in the test on Trypanosoma cruzi, 3.29%; in [4], -0.41%; in test [5], -1.28%. In addition, the Percent Effect in the test listed under Homo sapiens is 0.716%; in test [6], 4.31%; in test [7] it was 18.1%; in test [8], -1.32%.
